# Results as given in PubChem BioAssay AID904 (National Center for Advancing Translational Sciences (NCATS), 2007).
# Screen size: about 55,000 compounds; about 530 (0.96%) were called active. Roughly 7% stayed inconclusive and do not appear here. Many of the other results were omitted from the sample, so actives are more common in it than they were. Values without a mark were called inactive. Calls come from the whole dose curve; as a rule, active = well fitted cell-killing curve with a large enough effect; inconclusive = small, poorly fitted or top-dose-only effect; inactive = no such curve, though single readings can be large or run the other way.
# Test: qHTS Screen for Compounds that Selectively Target Cancer Cells with p53 Mutations: Cytotoxicity of p53 Null Cells at the Nonpermissive Temperature; note: nearly all actives have a fitted effect of over 50% in size;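 for activity, negative = cell killing: 0% = DMSO only and -100% = full killing by 100 µM tamoxifen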
# Conditions: H1299 p53-null (neo) cells, 39C, ATPlite viability, 24 h; series mostly up to 46.1 µM; activity, negative = cell killing: at the top concentration
# Description: NIH Chemical Genomics Center [NCGC] NIH Molecular Libraries Screening Centers Network [MLSCN] MLSCN Grant: 1 X01 MH079844-01 Assay Submitter (PI): Dr. SUN, YI, University of Michigan NCGC Assay Overview: Synthetic Lethal Screen for Compounds to Kill Cancer Cells with p53 Mutation. Tumor suppressor gene p53 serves as a major cellular barrier against tumorigenesis. […] The goal of this screening is to identify small molecule probes that selectively kill cancer cells with mutations in p53. This screening was carried out using two lines of H1299 lung cancer cells. The H1299-p53 A138V line express a temperature sensitive p53 mutant (p53ts) in which the mutant p53 protein (A138V) is in the mutant confirmation when grown at 39C (the nonpermissive temperature) and in the wild type conformation when grown at 32C (the permissive temperature). A H1299-neo line (p53 null) grown at both 39C and 32C were used as counter-screens to filter out false positive associated with temperature shifting. The small molecular compounds that selectively target mutant p53-containing cancer cells were selected as candidate probes for further study. A cytotoxicity assay based on the measurement of ATP contents in cells was used in this screen. Concentration-responses of all the compounds in the library collection were determined in qHTS using the cell lines and temperature conditions as above.
# NCGC Assay Protocol Summary: Both the H1299-p53A138V and H1299-neo cell lines were provided by Dr.Yi Sun, a PI at the University Michigan. The cells were maintained and cultured at 37C. The resuspended frozen cells were used to plate the cells in the 1536-well assay plates at a density of 600 cells per well in 5 ul medium. The assay plates with the cells were incubated at 37C for 16 to 30 hours before the experiments. The library compounds in DMSO solution were added to the cells in assay plates and incubated 24 hours at 39C (for mutant p53 conformation) or 32C (for normal p53 conformation as control). An ATP_lite assay kit (PerkinElmer) was used to determine the cell viability. Tomaxifen (100uM) was used as the positive control for cell killing. Data were normalized to the controls for basal activity (DMSO only) and 100% killing (100uM tamoxifen). AC50 values were determined from concentration-response data modeled with the standard Hill equation. P53 assay protocol: 1. Reagent; 5 uL H1299-p53A138V or H1299-neo cell cells/well 2. Time; overnight; 37C incubation 3. Compounds; 23 nL; 5.9 nM to 46 uM 4. Controls; 23 nL; Tamoxifen 100 uM 5. Time; 24 hr; 39C incubation 6. Reagent; 3 uL; ATP_Lite reagent 7. Time; 20 min; Room Temperature 8. Detection; Luminescence; Viewlux plate reader Keywords: p53, synthetic lethal, cancer, cell viability, cytotoxicity, H1299 cell line, luminescence, MLSMR, MLSCN, NIH Roadmap, qHTS, NCGC
# Potency is the fitted concentration of half-maximal effect.
Structure (SMILES),"activity, negative = cell killing",Potency
Cc1ccc2nc(CN3CCN(S(=O)(=O)c4ccc(C)c(C)c4)CC3)oc2c1,-11.2%,
CCOc1ccc(NC(=O)c2cnn(-c3ccccc3)c2-n2cccc2)cc1,59.1%,
CCCCOc1ccc(Cn2c(=O)oc3ccc(C)cc32)cc1OC,-20.1%,
CCc1ccccc1N1C(=O)CN(S(=O)(=O)CC)CC1(C)C(=O)NC1CCCCC1 (centres undefined),2.03%,
O=C(CC(NCc1cccnc1)C(=O)O)Nc1ccc(O)cc1 (centres undefined),2.24%,
COc1ccc(NC(=O)Cn2c(=O)n(CCC(C)C)c(=O)c3cccnc32)cc1Cl,-16.3%,
CCSc1ncc(Cl)c(C(=O)Nc2cc(C)ccc2C)n1,-0.257%,
Cc1ccc(S(=O)(=O)NC2(C(F)(F)F)NC(=O)N(CCc3ccccc3)C2=O)cc1 (centres undefined),0.252%,
CCOc1ccc(S(=O)(=O)N/N=C(\C)c2ccc(Cl)c(Cl)c2Cl)cc1,13.3%,
COc1ccc(Nc2cc(C(=O)NCCCN(C)c3ccccc3)c3ccccc3n2)c(OC)c1,31.5%,
Cc1[nH]c2ccccc2c1/C=N/NC(=O)CNC(=O)c1ccc2c(c1)OCO2,2.07% [at 1.84 µM],
COc1ccc(OCC(=O)Nc2cccc(C(=O)OCc3cc(=O)n4nc(C)sc4n3)c2)cc1,-1.29%,
CSc1nc(Nc2ccc(F)cc2)cc(-c2ccccc2)n1,,15.8 µM (active)
O=C(COc1nc2ccccc2nc1N1CCOCC1)NCC(F)(F)F,-2.52%,
CCc1ccccc1N1CC(c2nc3ccccc3n2CCCCOc2ccccc2)CC1=O (centres undefined),,20 µM (active)
CC1=C(c2ccc(Cl)cc2)S(=O)(=O)N=C1N1CCN(c2cc(C)ccc2C)CC1,-12.3%,
Cc1nn2c(=O)cc(COC(=O)c3ccccc3NC(=O)COc3ccccc3C)nc2s1,-5.99%,
CCCS(=O)(=O)c1ncc(Cl)c(C(=O)Nc2scc(-c3ccccc3)c2C(=O)OCC)n1,-27.2%,
CCCn1c(SCC(=O)Nc2ccc(C)c(S(=O)(=O)N3CCOCC3)c2)n[nH]c1=O,11.9%,
Cc1ccn2c(Nc3ccc4c(c3)OCCO4)c(-c3ccc(C)s3)nc2c1,,10 µM (active)
O=C(Nc1c2c(nc3ccccc13)CCCC2)c1ccccc1Br,12.7%,
O=C(Cc1ccc(Cl)cc1)NCC(c1cccs1)S(=O)(=O)c1ccc(Cl)cc1 (centres undefined),18.8%,
CCOc1ccc(NC(=O)c2ncoc2-c2ccco2)cc1,,5.01 µM (active)
COC(=O)c1nc2ccccc2s1,6.87%,

Structure (SMILES),"activity, negative = cell killing",Potency
Cc1ccc(NC(=O)C2CCN(S(=O)(=O)c3cc(-c4noc(C)n4)ccc3C)CC2)c(C)c1,16.7%,
C=Cc1ccc(Cn2c(C(=O)O)c(CNC3CCCC3)c3ccc(C)cc32)cc1,-17.8%,
Cc1cccc(NC(=O)Cn2nc(-c3ccc(Cl)cc3)c3ccccc3c2=O)c1,1.82%,
COc1ccccc1NC(=O)c1cc(S(=O)(=O)NCCc2ccccc2)ccc1F,10.5%,
CC1=C(c2ccc(C)cc2)S(=O)(=O)NC1=NCCCN1CCN(c2cc(C)ccc2C)CC1,-8.74%,
COc1cc(-c2cc3n(C)c(C)c(CCC(=O)Nc4ccc(F)cc4)c(=O)n3n2)cc(OC)c1OC,-1.61%,
Cc1ccc(O)c(NC(=O)CCS(=O)(=O)c2nc(-c3ccc4c(c3)OCO4)cc(C(F)(F)F)n2)c1,68.3%,
Cc1ccc(-c2nc(S(=O)(=O)c3ccc(C)cc3)c(N3CCCCCC3)o2)cc1,3.17%,
C/C(CC(=O)Nc1ccc(Cl)cc1)=N\NC(=O)C(=O)NCCO,-7.37%,
CCn1c(CNC(=O)c2ccccc2)nnc1SCC(=O)N1CCN(c2ccccc2)CC1,6.06%,
COc1cc(C(=O)Nc2ccc(-n3c(C)nc4ccccc4c3=O)cc2)cc(OC)c1OC,19%,
CC(C)S(=O)(=O)c1oc(-c2ccc(F)cc2)nc1S(=O)(=O)c1ccc(F)cc1,,12.6 µM (active)
COc1ccc2oc(=O)c(-c3cn4c(n3)sc3cc(OC)ccc34)cc2c1,-0.0282%,
CCOC(=O)c1ccc(NC(=O)Cn2cc(S(=O)(=O)Cc3ccccc3F)c3ccccc32)cc1,-3.04%,
O=C(CSc1oc(-c2ccc(F)cc2)nc1S(=O)(=O)c1ccc(Br)cc1)NC1CCCCC1,-7.12%,
CCc1ccc(CNC(=O)C2CCN(c3nn4cc(-c5ccc(F)cc5)nc4s3)CC2)cc1,-5.73%,
Cc1nn(Cc2ccc(Cl)cc2)c(Cl)c1/C=N/NC(=O)CNc1ccccc1F,34.8%,
O=C(Cn1c(=O)nc(-c2ccccc2)c2cc(Cl)ccc21)NCc1ccc(Cl)cc1,-21.4%,
COc1ccc(NC(=O)CN2C(=O)C(c3ccccc3)=NC23CCCCCC3)cc1OC,23.8%,
COC(=O)c1ccccc1NC(=O)Cn1c(=O)n(-c2cccc(C(F)(F)F)c2)c(=O)c2c(C)c(C)sc21,-6.26%,
CCC(C)NC(=O)Cn1c(=O)n(-c2ccc(Cl)cc2)c(=O)c2c3c(sc21)CCCC3 (centres undefined),13.8%,
CCOC(=O)c1cc2c(=O)n3ccccc3nc2n(CC2CCCO2)c1=NC(=O)c1ccc(C(C)(C)C)cc1 (centres undefined),10.4%,
Cc1ccc(OCCSc2nc(-c3cccs3)nc3cc(=O)[nH]n23)cc1Cl,10.9%,
Cc1ccccc1CSc1nc2c([nH]c3ccccc32)c(=O)n1C,12.6%,

Structure (SMILES),"activity, negative = cell killing",Potency
COc1ccc(CCN2C(=O)C3CC=C(C)CC3C2=O)cc1OC (centres undefined),9.02%,
O=C(Nc1cc(C(F)(F)F)ccc1Cl)C(=O)N1CCCCC1,-3.07% [at 1.84 µM],
COc1ccc(Cl)cc1NC(=O)CNc1ccccc1F,28.8% [at 1.84 µM],
Cc1ccccc1C(=O)Nc1cc(C)c(O)c(-c2nc3ccccc3o2)c1,-18%,
CC(=O)c1sc(N2C(=O)c3oc4ccccc4c(=O)c3C2c2ccc(C)cc2)nc1C (centres undefined),-20.5%,
CCCCOC(=O)/C(C#N)=C/c1ccc(-c2cccc(C(F)(F)F)c2)o1,,inactive
CCOc1cccc2c1N[C@@H](c1ccc(C(=O)O)cc1)[C@H]1CC=C[C@@H]21,2.51%,
COc1ccccc1Nc1cc(C(=O)NCCCN(C)C2CCCCC2)c2ccccc2n1,,12.6 µM (active)
Cc1ccccc1CNC(=O)C(=O)NCC(c1cccs1)S(=O)(=O)c1cccs1 (centres undefined),35.3%,
CCC(CC)c1nn2cc(-c3ccccc3)nc2s1,,7.94 µM (active)
COc1ccc2cc(-c3nc(Cl)c4c5c(sc4n3)CC(C)CC5)c(=O)oc2c1 (centres undefined),-14.6%,
Cc1c(C(=O)NCCCc2ccccc2)cccc1[N+](=O)[O-],-7.93% [at 1.84 µM],
COc1cc(CNC(=O)c2cc3n(n2)CCCN(Cc2cccc(F)c2)C3=O)cc(OC)c1OC,-11.9%,
CC(=O)c1ccc(NC(=O)c2nc3nc(C)cc(C(F)F)n3n2)cc1,11.3%,
Cc1ccc(CSc2nc3cccnc3n2Cc2ccc(C(=O)NC3CC3)cc2)cc1,,3.16 µM (active)
COc1ccc(-c2cc3ccc(OCc4nn[nH]n4)cc3oc2=O)cc1,,10 µM (active)
CCCS(=O)(=O)Nc1cccc(-c2cn3ccsc3n2)c1,-16.7%,
COc1ccc(CCNc2nc(-c3ccc(F)cc3)cc(C(F)(F)F)n2)cc1OC,-13.6%,
O=C(Nc1cccc(F)c1)c1coc(=O)c(Br)c1,22%,
O=C(NC1CCN(C(=S)NCc2ccco2)CC1)c1ccc(F)cc1,5.38%,
CCC(=O)N1c2ccccc2CC1C(=O)N1CCN(c2ccccc2F)CC1 (centres undefined),-6.5%,
Cc1ccc(OCC(=O)OCc2cc(=O)n3nc(C4CC4)sc3n2)cc1,-8.09%,
COc1ccccc1Nc1c2c(nc3ccc(NC(=O)/C=C/c4cc(OC)c(OC)c(OC)c4)cc13)CCCC2,,10 µM (active)
COc1ccc(S(=O)(=O)NCC(c2ccco2)N2CCOCC2)cc1 (centres undefined),5.2%,

Structure (SMILES),"activity, negative = cell killing",Potency
COc1ccc(-c2nnc(SCc3cccnc3)o2)cc1,-29.7%,
CCOCN(C(=O)Cn1c(C(C)O)nc2ccccc21)c1c(C)cccc1CC (centres undefined),21.6%,
Cc1ccc(C)c(Cn2c(CCCNC(=O)C3CCCCC3)nc3ccccc32)c1,9.17%,
Cc1ccc(N(CC(=O)NCC(C)c2ccccc2)S(=O)(=O)N(C)C)cc1 (centres undefined),9.74%,
Cc1ccc(C)c(N2CCN(CCCNC(=O)Nc3ccc(Cl)cc3)CC2)c1,,5.01 µM (active)
CNc1ccc(NC(C)=O)cc1[N+](=O)[O-],-11.3% [at 1.84 µM],
COc1ccc(CCNC(=O)/C(C#N)=C2\N=C(NC(=O)c3cccs3)c3ccccc32)cc1,-0.547%,
O=[N+]([O-])c1ccc(N2CCN(S(=O)(=O)c3ccccc3)CC2)cc1N1CCc2ccccc2C1,39.8%,
COc1ccc(C(=O)Nc2onc3c2CCCC3)cc1,,7.94 µM (active)
Cc1ccc(Cl)cc1NC(=O)CSc1nccn1C,28.3%,
CSc1ccccc1NC(=O)CCS(=O)(=O)c1nc(-c2cccs2)cc(C(F)(F)F)n1,133%,
CCCn1ccc2c(OCC(=O)NCc3ccc(F)cc3)cccc2c1=O,-11.4%,
COCCn1c(SCC(=O)c2cc(C)ccc2C)nc2cc(C(=O)NC3CCCC3)ccc2c1=O,10.6%,
COc1cccc(CNC(=O)C(=O)NCC(c2cccs2)S(=O)(=O)c2ccccc2)c1 (centres undefined),-16.5%,
CCN1C(=O)c2ccccc2Sc2ccc(NC(=O)Cc3ccc(OC)cc3)cc21,-3.19%,
CCCCN(CCCNC(=O)c1cc(Nc2ccccc2OC)nc2ccccc12)c1ccccc1,-2.39%,
COc1ccc(-c2nn(CC(=O)Nc3ccccc3F)c3c2cnc2ccc(F)cc23)cc1,-18%,
COc1ccccc1OCC(=O)Nc1nnc2n1CCS2,17%,
O=C(COC(=O)CSc1nnc(-c2ccc(Cl)cc2)o1)Nc1cc(Cl)cc(Cl)c1,0.272%,
Cc1ccc(NS(=O)(=O)c2ccc3c(c2)CC(=O)N3)cc1Cl,-10.8%,
COc1cccc(CNC(=O)Cn2c(=O)c3cccn3c3ccc(F)cc32)c1OC,10.8%,
Cc1cc[n+](-c2[nH]c(=O)sc2/C=N/NC(=O)c2ccccc2[O-])cc1C,21.4%,
